The test system of experiment [1] is Wnt5a (protein binding on small-molecule microarray). The experiment in a line: small molecules binding Wnt5a protein – biophysical, small-molecule microarray, 635/667 nm fluorescence, primary screen (AID 1142).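 Note: fluorescence read at 667 nm with signal to noise per printed feature.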 As to conditions: 635 nm fluorescence, higher = more signal.
Experiment [2] can be described thus: ATP-based viability of Huh7 replicon cells – cell-based, CellTiter-Glo luminescence, basal, 48 h, cytotoxicity control for HCV replication inhibitor project, primary screen (AID 1143).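 Note: Huh7 hepatoma cells carrying a hepatitis C replication reporter with no stimulus; test concentration not given here.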 As to conditions: higher = more signal, called active from +8 up or from −8 down.
Experiment [3] in a line: basal CRE-LacZ reporter activity in PC12 – cell-based, unstimulated, primary screen (AID 1145). As to conditions: no forskolin, luminescence, 4.5 h, higher = more signal, called active from +8 up or from −8 down.
The nature of experiment [4]: forskolin-driven CRE-LacZ activity in PC12 – cell-based, CRE-LacZ reporter, forskolin-stimulated, primary screen (AID 1146).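 Note: PC12 cells with 6xCRE LacZ reporter stimulated by forskolin 10 µM; beta-galactosidase reporter signal reflecting CREB driven transcription.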 The conditions noted are these: luminescence, 4.5 h, higher = more signal, called active from +8 up or from −8 down.
Experiment [5] has as its target Streptavidin (Streptomyces avidinii) (UniProt P22629). The experiment in a line: compounds binding control protein streptavidin – biophysical, small-molecule microarray, 635/667 nm fluorescence, artefact control for SMM compound annotation, primary screen (AID 1147).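 Note: signal reflects streptavidin binding to arrayed compounds as a control protein.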 As to conditions: higher = more signal.
The nature of experiment [6]: probe aInhba binding on compound microarray – biochemical, small-molecule microarray, 635/667 nm fluorescence, primary screen (AID 1148).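 Note: score merges 667nm spot fluorescence with signal-to-noise for antibody binding to printed compounds.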 The conditions noted are these: higher = more signal.
Experiment [7] deals with Torsin-1A (Homo sapiens) (UniProt O14656). Kind of experiment: TOR1A wild-type binding on microarray – cell lysate, small-molecule microarray, lysate, 635/667 nm, primary screen (AID 1149). As to conditions: COS7 hTOR1A-WT lysate, 635 nm fluorescence, higher = more signal.
Experiment [8] shares this target. The experiment in a line: torsin A mutant lysate binding on microarrays – cell lysate, small-molecule microarray, COS7 lysate, 635/667 nm fluorescence, primary screen (AID 1150).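 Note: score pools 667 nm emission and signal to noise measuring lysate protein binding.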 The conditions noted are these: COS7 hTOR1A mutant lysate, 635 nm fluorescence, higher = more signal.
The test system of experiment [9] is Sonic hedgehog protein (Shh). Kind of experiment: Sonic hedgehog microarray binding compounds – biochemical, small-molecule microarray, 635/667 nm fluorescence, primary screen (AID 1151).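 Note: Shh protein binding to compounds spotted on small-molecule microarray slides; score combines spot fluorescence intensity with signal-to-noise across triplicate slides.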 The conditions noted are these: 635 nm fluorescence, higher = more signal.
Experiment [10] in a line: optical density shifts of acrAB sulA E. coli – strain DRC41, OD650, 48 h, E. coli filamentation inducer project, primary screen (AID 1152).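 Note: E. coli MC1000 strain DRC41 lacking acrAB efflux pump and sulA.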 The conditions noted are these: higher = more signal, called active from +8 up or from −8 down.
The nature of experiment [11]: probe aLefty1 binding on compound microarray – biochemical, small-molecule microarray, 635/667 nm fluorescence, primary screen (AID 1153).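 Note: score merges spot fluorescence with signal-to-noise ratio from the scanned slide images.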 As to conditions: higher = more signal.
Experiment [12] can be described thus: plasmodial surface anion channel blockers, osmotic lysis – cell-based, P. falciparum Indochina, OD700, 1 h, primary screen (AID 1154). The conditions noted are these: P. falciparum Indochina infected RBC osmotic lysis, higher = more signal, called active from +8 up or from −8 down.
Experiment [13] is described as follows: plasmodial surface anion channel blockers, osmotic lysis – cell-based, P. falciparum Indochina, OD700, 2 h, primary screen (AID 1155).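 Note: lysis reports solute entry through the parasite surface anion channel PSAC.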 As to conditions: P. falciparum Indochina infected erythrocytes, higher = more signal, called active from +8 up or from −8 down.
The nature of experiment [14]: changes in parasitized red cell lysis, either direction – P. falciparum Indochina, OD700, 3 h, PSAC antagonist project, primary screen (AID 1156). The conditions noted are these: P. falciparum-infected erythrocytes, osmotic lysis, higher = more signal, called active from +8 up or from −8 down.
Experiment [15] can be described thus: plasmodial surface anion channel blockers, osmotic lysis – cell-based, P. falciparum Indochina, OD700, 18 h, primary screen (AID 1157). The conditions noted are these: P. falciparum Indochina infected erythrocytes, osmotic lysis OD700, 18 h; higher = more signal, called active from +8 up or from −8 down.
Experiment [16] can be described thus: S6 kinase pathway phospho-S6 level changes – cell-based, A549, cytoblot, luminescence, serum-stimulated, primary screen (AID 1158).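 Note: serum-stimulated A549 lung adenocarcinoma cells; signal is phosphorylated S6 detected by cytoblot immunostaining with HRP secondary.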 The conditions noted are these: 5 h, higher = more signal.
Experiment [17] addresses NADPH oxidase 2 (Homo sapiens) (UniProt P04839). The experiment in a line: compounds shifting NOX2 Amplex Red fluorescence – cell-based, HEK293-NOX2, PMA-stimulated, NOX inhibitor project, primary screen (AID 1159). Note: test concentration not given here. The conditions noted are these: 45 min, higher = more signal, called active from +8 up or from −8 down.
In experiment [18] the target is NADPH oxidase 4 (Homo sapiens) (UniProt Q9NPH5). Kind of experiment: compounds shifting NOX4 Amplex Red fluorescence – cell-based, HEK293-NOX4, tetracycline-induced, NOX inhibitor project, primary screen (AID 1160). As to conditions: HEK293-NOX4, Amplex Red H2O2 fluorescence, 45 min; higher = more signal, called active from +8 up or from −8 down.
Experiment [19] deals with NADPH oxidase 5 (Homo sapiens) (UniProt Q96PH1). Kind of experiment: compounds shifting NOX5 Amplex Red fluorescence – cell-based, HEK293-NOX5, NOX inhibitor project, primary screen (AID 1161). The conditions noted are these: HEK293-NOX5, ionomycin, 45 min, higher = more signal.
A short description of experiment [20]: compound effects on lung adenocarcinoma cell viability – A549, calcein-AM fluorescence, 48 h, basal, profiling panel (AID 1162). Note: test concentration not given here. The conditions noted are these: higher = more signal.

Structures are written as SMILES. Active and inactive are the calls of the source.

Sequence of Torsin-1A (Homo sapiens) (O14656 whole entry, looked up): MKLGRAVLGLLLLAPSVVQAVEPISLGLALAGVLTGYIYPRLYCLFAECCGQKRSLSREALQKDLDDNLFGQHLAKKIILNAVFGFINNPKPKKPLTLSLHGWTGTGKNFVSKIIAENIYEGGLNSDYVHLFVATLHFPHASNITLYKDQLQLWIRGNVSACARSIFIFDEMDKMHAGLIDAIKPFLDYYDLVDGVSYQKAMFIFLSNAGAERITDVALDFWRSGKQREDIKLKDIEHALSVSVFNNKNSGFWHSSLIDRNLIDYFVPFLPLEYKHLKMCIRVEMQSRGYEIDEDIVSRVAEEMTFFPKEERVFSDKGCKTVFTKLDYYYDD
Sequence of NADPH oxidase 5 (Homo sapiens) (Q96PH1 whole entry, looked up): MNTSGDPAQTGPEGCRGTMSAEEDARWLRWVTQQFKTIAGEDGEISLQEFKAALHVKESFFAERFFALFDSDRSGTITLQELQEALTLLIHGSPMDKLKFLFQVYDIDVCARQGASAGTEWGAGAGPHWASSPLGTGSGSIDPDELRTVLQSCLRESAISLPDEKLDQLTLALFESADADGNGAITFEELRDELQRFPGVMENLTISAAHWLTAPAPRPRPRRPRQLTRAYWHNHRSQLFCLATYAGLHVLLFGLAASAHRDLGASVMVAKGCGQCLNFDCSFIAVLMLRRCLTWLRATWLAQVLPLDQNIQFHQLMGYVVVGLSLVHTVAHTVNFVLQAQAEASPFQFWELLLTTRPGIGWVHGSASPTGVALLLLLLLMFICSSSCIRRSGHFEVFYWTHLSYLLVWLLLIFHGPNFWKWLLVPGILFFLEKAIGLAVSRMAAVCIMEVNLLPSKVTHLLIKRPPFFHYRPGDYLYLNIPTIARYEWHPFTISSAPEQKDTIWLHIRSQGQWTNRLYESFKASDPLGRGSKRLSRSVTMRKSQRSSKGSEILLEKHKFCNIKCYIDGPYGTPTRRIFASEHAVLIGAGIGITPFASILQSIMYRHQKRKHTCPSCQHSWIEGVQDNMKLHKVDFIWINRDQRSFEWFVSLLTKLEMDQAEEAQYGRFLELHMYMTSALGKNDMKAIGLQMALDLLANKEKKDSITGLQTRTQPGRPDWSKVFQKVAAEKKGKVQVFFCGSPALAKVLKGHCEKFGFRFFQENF
Sequence of NADPH oxidase 4 (Homo sapiens) (Q9NPH5 whole entry, looked up): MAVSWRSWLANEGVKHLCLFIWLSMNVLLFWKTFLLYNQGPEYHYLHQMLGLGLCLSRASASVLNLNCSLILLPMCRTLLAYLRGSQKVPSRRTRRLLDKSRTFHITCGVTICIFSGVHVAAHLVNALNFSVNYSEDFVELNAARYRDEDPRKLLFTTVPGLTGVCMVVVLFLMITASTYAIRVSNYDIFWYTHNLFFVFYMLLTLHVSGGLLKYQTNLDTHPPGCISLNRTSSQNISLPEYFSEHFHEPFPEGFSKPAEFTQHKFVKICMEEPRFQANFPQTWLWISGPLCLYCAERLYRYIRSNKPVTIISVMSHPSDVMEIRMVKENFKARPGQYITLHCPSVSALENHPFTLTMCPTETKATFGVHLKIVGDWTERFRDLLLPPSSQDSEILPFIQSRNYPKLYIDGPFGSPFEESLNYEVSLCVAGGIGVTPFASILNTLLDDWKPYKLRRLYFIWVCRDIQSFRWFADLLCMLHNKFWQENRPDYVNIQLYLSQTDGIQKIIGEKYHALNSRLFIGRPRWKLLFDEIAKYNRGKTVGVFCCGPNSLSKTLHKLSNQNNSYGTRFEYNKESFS
Sequence of NADPH oxidase 2 (Homo sapiens) (P04839 whole entry, looked up): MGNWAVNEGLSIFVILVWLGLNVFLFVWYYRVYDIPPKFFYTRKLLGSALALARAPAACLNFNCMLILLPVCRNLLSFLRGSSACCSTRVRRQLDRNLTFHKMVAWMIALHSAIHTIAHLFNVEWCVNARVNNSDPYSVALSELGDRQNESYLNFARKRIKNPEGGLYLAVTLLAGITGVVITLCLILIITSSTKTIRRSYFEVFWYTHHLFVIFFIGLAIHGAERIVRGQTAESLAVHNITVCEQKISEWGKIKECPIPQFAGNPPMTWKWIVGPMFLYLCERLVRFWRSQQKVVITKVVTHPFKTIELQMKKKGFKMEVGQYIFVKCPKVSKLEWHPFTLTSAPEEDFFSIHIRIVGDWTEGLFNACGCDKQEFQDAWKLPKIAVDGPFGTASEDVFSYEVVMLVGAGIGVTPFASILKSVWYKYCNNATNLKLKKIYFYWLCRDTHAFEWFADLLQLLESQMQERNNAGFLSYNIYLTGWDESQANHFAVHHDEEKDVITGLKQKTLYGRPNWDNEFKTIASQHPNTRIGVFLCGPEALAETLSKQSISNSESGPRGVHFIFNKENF
Sequence of Streptavidin (Streptomyces avidinii) (P22629 whole entry, looked up): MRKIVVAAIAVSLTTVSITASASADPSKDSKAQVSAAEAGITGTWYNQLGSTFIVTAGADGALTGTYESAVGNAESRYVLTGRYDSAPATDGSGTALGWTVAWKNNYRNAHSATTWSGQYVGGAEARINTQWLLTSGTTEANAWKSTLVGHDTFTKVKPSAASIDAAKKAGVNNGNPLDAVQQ

Consider `COc1ccc([Si](C)(C)[C@@H]2[C@@H](CCn3cc([C@H](O)c4ccccc4)nn3)O[C@]3(C(=O)N(C)c4c(Br)cc(C)cc43)[C@H]2C)cc1`, for which the composite z-score in [1] is 0.17; in [5], -0.541; in [6], 0.0659; in the experiment with Torsin-1A (Homo sapiens) [7], 0.722; with Torsin-1A (Homo sapiens) [8], -0.0682; in [9] it was 0.658. This compound gave a composite z-score in experiment [11] of -0.279. Also, the z-score is -6.27 (inactive) in experiment [2]; 8.24 (active) in [3]; -1.37 (inactive) in experiment [4]; 3.5 (inactive) in [10]; 26.4 (active) in experiment [12]; 15.1 (active) in [13]. The z-score in experiment [14] was 0.547 (inactive); in [15], 0.083 (inactive); in [16] it was 2.34; in experiment [17], 1.04 (inactive); in experiment [18], 0.593 (inactive); in experiment [19], 0.231. The z-score in [20] is -1.72.
`O=C1O[C@@H](c2ccccc2)[C@@H](c2ccccc2)N2[C@@H](c3ccc(OCCO)cc3)[C@]3(C(=O)Nc4ccc(C#CC5(O)CCCCCC5)cc43)[C@@H](C(=O)NC[C@H](O)c3ccccc3)[C@H]12`: the composite z-score in experiment [1] stood at 0.432; in experiment [5], 0.866; in experiment [6], 0.0827; in the experiment with Torsin-1A (Homo sapiens) [7] it was 1.2; in the experiment with Torsin-1A (Homo sapiens) [8], 0.711; in experiment [9] it was 0.855. In [11], this compound registered a composite z-score of 0.339. The z-score in [2] was -3.51 (inactive); in experiment [3], 0.0776 (inactive); in experiment [4], -1.71 (inactive); in [10], 2.35 (inactive); in experiment [12], 1.21 (inactive); in experiment [13], 0.484 (inactive). In addition, the z-score in [14] is -0.206 (inactive); in experiment [15] it was -0.863 (inactive); in experiment [16], 1.13; in experiment [17], 1.37 (inactive); in experiment [18], 1.14 (inactive); in [19] it was 0.427. For the same compound, in experiment [20], the z-score is 0.71.
Turning to `COc1ccc(/C=C/C(=O)c2cccc(OCC(=O)OC(C)(C)C)c2)cc1`, the composite z-score in experiment [1] is -0.132; in experiment [5], -0.152; in experiment [6] it was -0.363; with Torsin-1A (Homo sapiens) [7], 0.349; with Torsin-1A (Homo sapiens) [8] it was 0.179; in experiment [9], -0.139. This compound also displayed a composite z-score in [11] of -0.113. For the same compound, the z-score was -0.385 (inactive) in experiment [2]; 0.622 (inactive) in experiment [3]; -0.588 (inactive) in experiment [4]; 1.42 (inactive) in [10]; 30.9 (active) in experiment [12]; 25.8 (active) in experiment [13]. The z-score is 0.746 (inactive) in experiment [14]; 1.41 (inactive) in experiment [15]; 0.112 in experiment [16]; -1.32 (inactive) in experiment [17]; 0.197 (inactive) in experiment [18]; -3.7 in experiment [19]. In addition, the z-score in [20] is 0.764.
On to `CC(C)C[C@@H]1NC(=O)[C@H]2C[C@@H](C(=O)NCCCC[N+](C)(C)C)[C@@H](c3cccc(OCCO)c3)N2C1=O`, for which the composite z-score in experiment [1] was 0.223; in [5], -0.429; in experiment [6] it was -0.1; in the experiment with Torsin-1A (Homo sapiens) [7] it was 2.05; with Torsin-1A (Homo sapiens) [8], 0.629; in experiment [9], 2.03. In experiment [11], this compound returned a composite z-score of -0.243. Also, the z-score was -1.01 (inactive) in [2]; -0.26 (inactive) in experiment [3]; -1.21 (inactive) in experiment [4]; 0.512 (inactive) in experiment [10]; 2.25 (inactive) in [12]; -1.73 (inactive) in experiment [13]. Moreover, the z-score is -2.51 (inactive) in experiment [14]; -2.05 (inactive) in experiment [15]; 0.251 in [16]; -1.8 (inactive) in [17]; -0.815 (inactive) in [18]; -1.49 in experiment [19]. For the same compound, the z-score in experiment [20] is 1.01.
For `C=CCC(OC(C)=O)[C@@H]1[C@@H](N(Cc2ccc(-c3ccccc3)cc2)C(=O)c2ccc(-c3ccccc3)cc2)c2cc(OCCCO)ccc2N1C(=O)c1ccc(-c2ccccc2)cc1` (stereo not given in full), the composite z-score was found to be 0.144 in [1]; 0.222 in experiment [5]; 0.0439 in experiment [6]; 0.276 with Torsin-1A (Homo sapiens) [7]; 0.0533 in the experiment with Torsin-1A (Homo sapiens) [8]; 0.107 in [9]. The compound further registered a composite z-score in experiment [11] of -0.0088. Besides, the z-score in experiment [2] was 0.534 (inactive); in [3], -0.0247 (inactive); in experiment [4], -0.426 (inactive); in [10], 2.03 (inactive); in [12], 0.568 (inactive); in [13], 0.712 (inactive). Also, the z-score in experiment [14] is -0.181 (inactive); in [15], 0.0154 (inactive); in experiment [16], 0.531; in experiment [17], 0.844 (inactive); in experiment [18], 0.967 (inactive); in [19] it was 1.17. Also, the z-score in experiment [20] was 0.444.
As to `C=CC[C@]1(C(=O)N(C)C)N=C(c2ccc(OCCCO)cc2)O[C@H]1c1ccccc1CN=[N+]=[N-]`, the composite z-score in [1] was 0.508; in experiment [5], 1.39; in [6], 0.0388; in the experiment with Torsin-1A (Homo sapiens) [7] it was 0.581; with Torsin-1A (Homo sapiens) [8], 1.1; in experiment [9], 0.0463. In addition, the composite z-score in experiment [11] is -0.237. Further, the z-score was -1.79 (inactive) in experiment [2]; 2.8 (inactive) in [3]; -1.16 (inactive) in [4]; 1.19 (inactive) in experiment [10]; 11.8 (active) in [12]; 1.47 (inactive) in experiment [13]. The z-score in experiment [14] is 2.63 (inactive); in experiment [15], 0.817 (inactive); in experiment [16], 0.434; in experiment [17], 1.23 (inactive); in experiment [18], 0.653 (inactive); in experiment [19], -1.25. Further, the z-score in [20] was 0.937.
For the compound `CC(C)(C)OC(=O)CC[C@]1(C(=O)NCc2ccccc2)COC(c2ccc(OCCCO)cc2)=N1`, the composite z-score in experiment [1] was 0.433; in experiment [5], 0.74; in [6], -0.0308; in the experiment with Torsin-1A (Homo sapiens) [7] it was -0.208; with Torsin-1A (Homo sapiens) [8], 1.11; in [9], -0.743. For the same compound, in [11], the composite z-score stood at 0.0738. Further, the z-score in [2] was -1.47 (inactive); in [3] it was 1.7 (inactive); in [4], -1.32 (inactive); in experiment [10], 2.02 (inactive); in [12], 18.7 (active); in experiment [13] it was 1.92 (inactive). Moreover, the z-score in experiment [14] is 1.99 (inactive); in experiment [15], -1.39 (inactive); in [16], 0.719; in [17], 0.117 (inactive); in [18] it was 0.804 (inactive); in experiment [19], -1.01. Besides, the z-score in [20] is 0.661.
`Cc1ccc(S[C@]2(C(=O)NC3CC3)CC(=O)N(Cc3ccccc3C(F)(F)F)[C@@H]2c2ccc(CO)cc2I)cc1`: the composite z-score in experiment [1] was 0.132; in [5] it was -0.297; in [6], -0.0523; with Torsin-1A (Homo sapiens) [7], -0.0139; with Torsin-1A (Homo sapiens) [8], 0.231; in experiment [9] it was 0.385. The compound also displayed a composite z-score in [11] of 0.309. In addition, the z-score in experiment [2] was -2.54 (inactive); in [3] it was -0.114 (inactive); in experiment [4] it was -0.479 (inactive); in [10], 2.31 (inactive); in [12], 5.75 (inactive); in experiment [13], -0.15 (inactive). Moreover, the z-score is 0.693 (inactive) in [14]; -1.31 (inactive) in experiment [15]; 1.8 in [16]; 1.42 (inactive) in experiment [17]; -2.36 (inactive) in [18]; 1.21 in experiment [19]. Moreover, in [20], the z-score is 0.243.

The values above are taken from PubChem BioAssay.
